Screens from PubChem.
Rows were chosen to be rich in hits. Some 3.8% of all compounds tested hit in one or more screens of this group.
HSF1 activator: increases HSF-1 driven luciferase reporter signal; NIH3T3-HGL HSF-1 luciferase reporter, MG132, 8 h; 100% = twice DMSO control signal; activation, % at 9 µM; actives 1.7% (n = 300,000);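 active means mean replicate activation of at least 50% with a set share of replicates each reaching 50%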
p-CIP stab down: compounds decreasing mouse p/CIP protein stability; F442A p/CIP-EGFP cells, EGFP fluorescence, 16 h; decrease of EGFP signal, % at 10 µM; actives 0.01% (n = 290,000);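 active means EGFP signal decrease of at least 30% at 10 µM or well 3 SD below plate mean, unless failing retest; inactive means the rest, including hits failing retest or dose response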
Hsp70 act: Hsp70 transcriptional activation, primary screen. AID 1203. activation, % at 10 µM. actives 0.04% (n = 200,000). HeLa Hsp70 promoter luciferase reporter, luminescence; scaled: vehicle 0, proteasome-inhibitor control 100%;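 active means activation above the mean across all tested compounds plus 3 SD, cutoff set per campaign, cut at about 5.5% in these data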
NALP1 inh: NALP1 inhibition | inhibition, % at 10 µM | S. cerevisiae NALP1/ASC/caspase-1 growth, X-gal OD620, 72 h | actives 0.61% (n = 280,000) | AID 2071; in the data active means inhibition mostly above about 24%, no sharp cut-off; inactive means mostly below about 32%
HSP90 inh: HSP90 refolding inhibition in rabbit reticulocyte lysate | luciferase refolding luminescence, 3 h | inhibition, % at 5.6 µM | actives 0.91% (n = 290,000);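 active means inhibition above the screen-wide mean plus 3 SD, computed separately per campaign, cut at about 16% in these data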;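 further: inhibitors lower the luminescence because luciferase stays unfolded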
HSF1 inhib: HSF1 inhibition. NIH3T3-HGL HSE-luciferase, MG132-induced, luminescence 8 h; hits give low values. activity change, negative = inhibition, % at 7.5 µM (by protocol). AID 2098. actives 0.77% (n = 300,000);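 active means more than half of replicate wells show activity change below -50%, luminescence cut by over half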;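 further: luciferase reports HSF-1 transcriptional activity via heat shock element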
HSP90 inh confirm: confirmation of HSP90 inhibitors; shares compounds with HSP90 inh; rabbit reticulocyte lysate, luciferase refolding luminescence, 3 h; inhibition, % at 5.9 µM; actives 64% (n = 2,300); AID 1846; in the data active means inhibition above about 18%
FLuc counter: firefly luciferase inhibition, HSP90 counter-screen; shares compounds with HSP90 inh; purified native firefly luciferase, luminescence; inhibition, % at 5.9 µM; actives 48% (n = 2,300); AID 1847;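 active means inhibition above the mean inhibition of all tested sample wells plus 3 SD, cut at about 10% in these data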
Large screens that a line does not name were inactive (follow-up assays come after a bar, where shown).

Cc1nc(CSc2ccc(Cl)cc2)cc(NCc2ccccc2)n1	none
Cc1ccc(-c2onc3ccc(C=O)cc23)cc1	HSP90 inh 49.8 | HSP90 inh confirm inactive | FLuc counter inactive
COc1ccc(/C=C/c2nc3ccccc3c(=O)o2)cc1	HSP90 inh 79.2, HSF1 inhib -59.1 (no result: Hsp70 act) | HSP90 inh confirm 87.2 | FLuc counter 13.7
O=C(Nc1ccc(F)cc1F)Nc1sccc1-c1nc2ccccc2s1	none (no result: Hsp70 act, NALP1 inh)
CC1CCCC(NC(=O)CCC(=O)NCc2ccccc2)C1C (configuration not stated)	none (no result: Hsp70 act)
Cc1ccc(C2CC(=O)C=C(NCc3ccccc3)C2)cc1 (configuration not stated)	none (no result: Hsp70 act)
CCNC(=S)N/N=C/c1ccccc1[N+](=O)[O-]	HSP90 inh 20 | HSP90 inh confirm inactive | FLuc counter inactive
Brc1ccc(OCCOCCOc2cccc3cccnc23)cc1	none (no result: p-CIP stab down, NALP1 inh)
CC(=O)c1coc2c1cc(O)c1ccccc12	none
Cc1csc(NC(=O)c2cn3ccccc3n2)n1	HSP90 inh 54.5 | HSP90 inh confirm 70.2 | FLuc counter 62.1
CC(C)CNC(=O)NC(=O)COC(=O)C1CSC2(c3ccc(F)cc3)CCC(=O)N12 (configuration not stated)	none
COc1ccc(-c2nc(-c3cccs3)no2)cc1	HSP90 inh 33 (no result: Hsp70 act, NALP1 inh) | HSP90 inh confirm 87 | FLuc counter 81
COc1ccc(S(=O)(=O)c2ccc(O)cc2)cc1	none
COc1ccc(/C=N/NC(=S)Nc2ccccc2[N+](=O)[O-])cc1O	HSP90 inh 51 | HSP90 inh confirm 53 | FLuc counter 11
O=C(CNc1cccc(S(=O)(=O)N2CCOCC2)c1)Nc1ccccc1F	none (no result: Hsp70 act)
CCOC(=O)C1=NN(C(=O)c2cccc(Br)c2)C(O)(C(C)(C)C)C1 (configuration not stated)	none (no result: Hsp70 act)
COc1ccc(-c2csc(Nc3ccc(S(N)(=O)=O)cc3)n2)cc1OC	HSP90 inh 23.3 | HSP90 inh confirm inactive | FLuc counter inactive
NNC(=O)COc1cccc(Oc2ccccc2)c1	none
C=CC[n+]1c(-c2ccc(C)cc2)csc1Nc1ccc(NC(C)=O)cc1	none (no result: HSF1 activator, HSF1 inhib)
OCCNC(=S)Nc1cc(Cl)cc(Cl)c1	HSP90 inh 18 (no result: Hsp70 act) | HSP90 inh confirm inactive | FLuc counter inactive
Cc1cccc(C)c1Nc1nc2ccccc2o1	none
Cc1ccc(/C(O)=C2/C(=O)C(=O)N(CC(=O)O)C2c2ccc([N+](=O)[O-])cc2)cc1 (configuration not stated)	none (no result: Hsp70 act)
COc1cccc(/C=N/Nc2ncnc(N)c2[N+](=O)[O-])c1OC	HSP90 inh 27 | HSP90 inh confirm 80 | FLuc counter 62
CCc1ccc(Nc2n[n+](-c3ccccc3)c(-c3ccc(N(CC)CC)cc3)s2)cc1	HSP90 inh 20.1 (no result: Hsp70 act) | HSP90 inh confirm 45.8 | FLuc counter inactive
CCOc1c(Cl)cc(CNCC(C)C)cc1OC	none
Cc1cc(C(=O)N/N=C/c2ccc(O)c(O)c2O)c(C)n1-c1ccccc1	HSP90 inh 17 | HSP90 inh confirm inactive | FLuc counter inactive
Cc1[nH]c(=O)[nH]c(=O)c1S(=O)(=O)N1CCC(C(=O)N2CCN(c3cccc(C(F)(F)F)c3)CC2)CC1	none
OCC1(Cc2ccc(Cl)cc2)CCN(Cc2ccccc2F)CC1	none
CCOC(=O)c1c(C)oc2c1c(C=NCC1CCCO1)c(O)c1ccccc12 (configuration not stated)	HSP90 inh 19 | HSP90 inh confirm inactive | FLuc counter inactive
CC1=NN(c2ccccc2)C(=O)/C1=C\N(O)c1ccccc1	HSP90 inh 41.0 (no result: Hsp70 act) | HSP90 inh confirm 79.7 | FLuc counter inactive
Cc1c(OCc2ccccc2)c(=O)ccn1Cc1ccccc1	HSP90 inh 20 | HSP90 inh confirm inactive | FLuc counter inactive
CCC(C)c1ccc(NC(=O)c2cccs2)cc1 (configuration not stated)	HSF1 activator inconclusive, HSP90 inh 17 | HSP90 inh confirm 24 | FLuc counter inactive
CC(=O)Nc1ccc(Nc2nc(-c3cc4ccccc4oc3=O)cs2)cc1	none (no result: Hsp70 act)
O=C(CCCN1C(=O)c2ccccc2C1=O)Nc1nnc(C2CC2)s1	none
Cc1cc(-c2csc(NC(=O)c3cc4ccccc4o3)n2)c(C)n1C	HSP90 inh 41 | HSP90 inh confirm 34 | FLuc counter inactive
CCOC(=O)c1c(C)[nH]c(/C(C)=N/O)c1C	none
Cc1nc(NC(=O)c2ccccc2)sc1-c1csc(NCc2ccco2)n1	HSP90 inh 48.3 | HSP90 inh confirm 28.9 | FLuc counter inactive
O=S(=O)(c1cccc2cccnc12)N1CCN(Cc2ccccc2)CC1	none
COc1ccccc1CNC(=O)CCS(=O)(=O)c1ccc2c(c1)CCN2C(C)=O	none (no result: Hsp70 act)
CC(C)n1cc(CN2CCCC(C(=O)Nc3cccc(-c4cc5ccccc5[nH]4)c3)C2)cn1 (configuration not stated)	HSP90 inh 18.2 (no result: Hsp70 act) | HSP90 inh confirm inactive | FLuc counter inactive
CCOC(=O)NC1Cc2ccccc2C1Sc1ccccn1 (configuration not stated)	HSP90 inh 44 (no result: Hsp70 act) | HSP90 inh confirm inactive | FLuc counter inactive
Cc1ccc(C(=O)Nc2cccc(C(=O)NC3CCCCC3)c2)cc1	none (no result: Hsp70 act)
COc1ccc2cnn(CCOc3ccccc3)c(=O)c2c1OC	HSP90 inh 21 | HSP90 inh confirm 32 | FLuc counter 20
CC(C)(C)NC(=O)CSc1nnc(-c2ccccc2)c(-c2ccccc2)n1	none (no result: Hsp70 act)
CCC(C)c1ccc2oc(-c3ccc(NC(=O)Cn4cnc5c(=O)n(C)c(=O)n(C)c54)cc3)nc2c1 (configuration not stated)	HSP90 inh 26.1 | HSP90 inh confirm 27.5 | FLuc counter 17.5
